Screens: PubChem BioAssay, several laboratories
Shown are actives, neighbours in structure and some others; about 4.1% of the full set was active somewhere.
Peg3 promoter: reduces Peg3 promoter-driven luciferase expression in HeLa | HeLa PEG-Prom luciferase reporter, luminescence, overnight | inhibition, % at 20 µM | 1.7% of 360,000 active;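 active = inhibition of at least 50% at 20 µM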
MITF TRPM1 inh: inhibitors of MITF-driven TRPM1 promoter in melanoma cells; inhibition, % at 12.5 µM; SK-MEL-5 TRPM1 promoter luciferase, 24 h; 0.83% of 330,000 active;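 active = mean inhibition across replicates of 60% or more, whatever share of single replicates reaches that level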
TWEAK Fn14 block: inhibitors of TWEAK-Fn14 interaction signaling; inhibition, % at 10 µM; TWEAK-stimulated Fn14 reporter cells, luciferase luminescence, 8 h; 2% of 360,000 active; AID 1159606; in the data active = inhibition above about 50%
Shn3 3UTR inh: Schnurri-3 reporter inhibition in Clone20 osteoblasts | Clone20 osteoblast Shn3 3'UTR firefly luciferase, 24 h | inhibition, % at 12.5 µM | 0.52% of 360,000 active;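 active = mean inhibition of at least 75% with every replicate also reaching 75%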;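 note: 0% = median of neutral control wells and 100% = pilot-screen positive control compound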
LMP1 NFkB inh: Epstein-Barr LMP1 NF-kappaB reporter inhibition; 0.69% of 350,000 active; LMP1-induced NF-kappaB luciferase reporter cells, luminescence; AID 504558; inhibition, % at 12.5 µM; in the data active = inhibition above about 41%;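 note: 0% = neutral control wells and 100% = reference inhibitor control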
TROY signal inh: inhibitors of TROY-dependent NF-kB signaling | Q293 LMP1-TROYcd NF-kB luciferase reporter, 4 h | inhibition, % at 10 µM | 0.98% of 360,000 active | AID 1347056;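 active = compounds whose plate-normalised and pattern-corrected inhibition of the luciferase reporter signal at the single screening dose is 50% or more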
* hit, by the source's call; ? = inconclusive; nt = no result shown.

SMILES	Peg3 promoter	MITF TRPM1 inh	TWEAK Fn14 block	Shn3 3UTR inh	LMP1 NFkB inh	TROY signal inh
COc1ccc(CC(N)c2csc(Nc3nncc4ccccc34)n2)cc1 (stereo unspecified)	121.1*	nt	1.7	29.2	nt	-11.1
C=CCOc1ccccc1C(=O)/C=C1/C(=O)Nc2ccccc21	75.6*	7.0	23.8	64.0	5.2	20.4
COc1cnc(-c2ccccn2)nc1NC(C)C	35.9	66.2*	-20.6	91.7*	-6.5	10.4
Cc1cccc(C)c1NC(=O)COc1ccc2c(C)c(Cc3ccccc3)c(=O)oc2c1C	72.8*	13.1	-37.5	8.4	-1.5	6.9
Cc1cccc(-c2nnc(NC(=O)c3ccc(Cl)cc3)o2)c1	9.6	0.4	61.8*	-10.7	19.6	-18.9
CCOc1cccc2cc(C(=O)N3CCc4ccccc43)c(=O)oc12	-0.6	-18.6	7.0	0.3	0.3	2.7
CC1(C)CC2CC(C)(CN2C(=O)c2ccccc2)C1 (stereo unspecified)	8.9	4.3	-2.7	32.6	-0.9	8.2
CCOC(=O)c1sc(=NC(=O)c2ccc(Cl)s2)n(C)c1C	-227.2	-47.2	40.0	-36.8	-19.3	54.5*
c1ccc2c(c1)CCN(c1nc3cc4c(cc3s1)OCCO4)C2	39.6	55.9	102.6*	33.7	25.0	75.2*
C[n+]1c(/C=C/c2ccc(O)cc2)ccc2ccccc21	-243.9	-28.8	-1.1	-103.1	2.4	-2.5
O=C(c1sc2cc([N+](=O)[O-])ccc2c1Cl)N1CCOCC1	6.6	1.6	-0.9	4.7	60.8*	-0.6
COc1ccccc1-c1cc2nc(-c3ccccc3)cc(N3CCN(C(=O)c4ccoc4)CC3)n2n1	80.6*	nt	20.5	28.1	4.9	4.0
CC1CCCCC1NC(=O)/C(C#N)=C/c1ccccc1F (stereo unspecified)	96.2*	?	69.9*	12.3	7.4	29.7
CC(=O)C(C(C)=O)c1c(Cl)c(O)c(O)c2c(C(=O)c3ccccc3)coc12	35.1	38.2	75.9*	88.5*	7.8	40.9
CCOc1ccc(C(=O)NCCCN2CCOCC2)cc1OCC	-0.6	8.7	-17.3	-20.5	12.7	-1.4
Cc1ccc2cc(C#N)c(N3CCCN(C(=S)NCCCN(C)C)CC3)nc2c1	19.0	-9.6	-7.8	13.3	0.6	1.1
Fc1c(F)c(C(F)(F)F)c(F)c(F)c1N/N=C\c1cccs1	-13.9	8.1	60.3*	20.5	-6.1	39.6
OC(c1cccc(Cl)c1)c1ncc(-c2ccc(Oc3ccccc3)cc2)[nH]1 (stereo unspecified)	53.9*	nt	-1.8	0.2	nt	5.7
Cc1[nH][nH]c(=O)c1C	-7.4	-9.8	-17.0	-1.6	0.3	-15.8
COc1ccc(Nc2nnc(SCC(=O)Nc3ccc4[nH]c(=O)[nH]c4c3)s2)cc1	-12.1	-1.7	-18.8	-7.4	2.7	-2.9
CC(C)(CNC(=O)c1ccc(S(=O)(=O)N2CCCC2)cc1)N1CCOCC1	5.3	-1.6	11.1	-18.9	-4.3	-19.1
COc1cccc(N2CCN(C(=O)CNC(=O)c3sc4ccccc4c3Cl)CC2)c1	-43.7	-2.2	-13.3	20.0	6.5	14.5
O=C(NN=Cc1c(O)ccc2ccccc12)C1CC1	40.0	48.6	-25.2	76.6	2.1	-12.4
Cc1nn(-c2ccccc2)nc1CNC(=O)c1ncoc1-c1ccccc1	8.8	1.3	-3.4	-1.4	12.9	28.5
COc1cccc2cc(C(=O)Nc3cccc(C)n3)c(=O)oc12	5.8	-7.6	56.8*	-25.0	-19.8	49.5
SMILES	Peg3 promoter	MITF TRPM1 inh	TWEAK Fn14 block	Shn3 3UTR inh	LMP1 NFkB inh	TROY signal inh
N#Cc1ccsc1NC(=O)CSc1ncn[nH]1	-22.0	-8.3	8.3	-31.6	-16.4	-9.1
Cc1ccc(-c2cnn3c(N4CCOCC4)cc(C)nc23)cc1	-32.2	-45.4	84.6*	5.0	-29.6	73.4*
COC(=O)c1cc(COC(=O)CNC(=O)c2ccc(Br)cc2)oc1C	0.1	4.7	15.1	11.0	-1.5	-2.0
N#Cc1ccc(NC(=O)Nc2ccc(Cl)cc2)cc1	-192.3	2.2	63.0*	70.0	9.6	25.9
C/C(=N/NC(=O)c1cc(C(C)C)[nH]n1)c1cccs1	-35.1	-5.7	52.0*	-21.2	7.9	-35.0
Cn1ncc([N+](=O)[O-])c1C(=O)Nc1ccc2c(c1)OCCO2	-33.5	6.1	82.2*	14.9	10.6	58.6*
C=CCOC(=O)/C(=C\c1ccccc1)NC(=O)c1ccc(C)cc1	-213.3	-47.3	15.6	-82.8	-8.4	50.9*
CC(C)(C)N(NC(=O)Nc1ccc(Cl)c(Cl)c1)C(=O)c1ccccc1	61.0*	2.5	26.3	23.5	8.8	nt
O=C(Cc1cccs1)Nc1nc2c(ccc3ccccc32)s1	-99.8	9.6	50.3*	1.5	-4.3	-4.8
COC(CN(C(=O)CCl)C(C(=O)NC1CCCCC1)c1ccc(Cl)cc1)OC (stereo unspecified)	16.0	-2.6	-10.2	-10.4	-2.8	1.8
Cc1ccsc1C(=O)OC(C)C(=O)Nc1ccc(Cl)cn1 (stereo unspecified)	-29.6	0.4	3.8	19.1	-1.0	-14.6
CC(C)CN(C(=O)COC(=O)c1cccn1C)c1c(N)n(Cc2ccccc2)c(=O)[nH]c1=O	-0.1	6.8	9.4	-4.0	-0.2	3.0
COc1ccc(CN2CCN(CCc3ccccc3)C(CCO)C2)c(O)c1 (stereo unspecified)	17.6	6.1	5.3	15.8	3.9	-53.4
Cc1ccc(-c2csc3ncnc(NCCN4CCOCC4)c23)cc1	27.2	14.7	42.2	17.2	4.5	17.8
CCn1c2ccccc2c2cc(/C=N/NC(=O)c3ccc(O)cc3)ccc21	2.6	-0.7	16.2	-10.9	84.3*	11.7
CN1CCN(C(=O)CCN2C(=O)/C(=C/c3ccc(F)cc3)SC2=S)CC1	42.6	-7.8	7.8	-51.7	-3.7	-6.6
O=C(O)c1cccc(NC(=O)c2ccc3c(c2)C(=O)N(c2cccc([N+](=O)[O-])c2)C3=O)c1	3.6	-3.4	6.5	-37.3	2.5	10.4
Cc1cc(C)c(C#N)c(SCc2nnc(-c3ccccc3[N+](=O)[O-])o2)n1	-269.4	-15.3	-11.7	-28.0	-54.0	44.8
Oc1ccc2ccccc2c1/C=N/Nc1nnc(-c2ncc[nH]2)c2ccccc12	45.7	21.1	30.5	91.7*	59.4*	5.7
CN1C[C@H]2CON(C)[C@H]2C[C@H]1c1cccc(N2CCOCC2)c1	3.0	-2.4	6.1	5.4	1.2	-14.9
CCC1=[N+](C)c2cccc3cccc(c23)N1C	5.6	2.9	-13.7	-1.9	-0.4	9.8
CCC(C)Nc1nc(-c2cccc(OC)c2O)nc2ccccc12 (stereo unspecified)	53.5*	3.0	64.3*	29.9	-2.4	60.3*
